The values below come from PubChem BioAssay (Tox21).

Where “and” joins values, the source holds several entries; their conditions need not be identical. Identical values can stand only once. Results filed as inconclusive are left out. More than one record can exist for a structure, and the calls need not agree. Calls of active or inactive are those of the source. Unless noted, the call rests on the fitted dose curve; in most records, active means well fitted curve in the direction sought with a large enough effect in the repeat runs; inconclusive means weak or mixed curves; inactive means no such curve, though single readings can be large; an effect the other way counts as inactive or inconclusive.

The nature of assay [1]: qHTS assay to identify small molecule agonists of the estrogen related receptor (ERR) signaling pathway from Tox21 library (AID 1224849; calls by dose curve; further: nearly all actives have a fitted effect of over 15% in size). As to conditions: ERR reporter cell line, ONE-Glo luciferase, 18 h; at 92.4 µM (top of the series) unless noted. Summed up: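 ERR reporter cells (NTP line) pre-incubated 6 hours at 37 C, then exposed to compounds for 18 hours at 37 C. ONE-Glo luciferase luminescence was read after 30 minutes at room temperature.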

The nature of assay [2]: A CellTox Green Cytotoxicity Assay to monitor cytotoxicity in HEK293 cells - 0 hour (AID 1224869). Further: nearly all actives have a fitted effect of over 50% in size. An outline of the steps:
(§1)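 HEK293 cells, 600/well, were preincubated 5 hours and then exposed to compounds at 37 C for up to 40 hours. A cell-impermeant cyanine dye staining dead-cell DNA was read by fluorescence at 0, 8, 16, 24, 32 and 40 h time points.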

A short description of assay [3]: qHTS RealTime-Glo MT Cell Viability Assay in HEK293 cells - 40 hour (AID 1224874). Further: nearly all actives have a fitted effect of over 50% in size. Further: potency means the concentration at half of the fitted maximal effect. As to conditions: RealTime-Glo luminescence; max response: stronger effect = lower value. An outline of the steps:
(§2)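 600 cells/well were plated with the nonlytic NanoLuc/prosubstrate reagent, pre-incubated 5 h, then given 23 nL of compound in DMSO. Incubation at 37 C for 40 h, with luminescence from viable-cell-reduced substrate read repeatedly from 0 h.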

Assay [4] is described as follows: A CellTox Green Cytotoxicity Assay to monitor cytotoxicity in HEK293 cells - 24 hour (AID 1224875). Further: nearly all actives have a fitted effect of over 45% in size. Further: potency means the concentration at half of the fitted maximal effect. An outline of the steps: as §1
The nature of assay [5]: qHTS RealTime-Glo MT Cell Viability Assay in HEK293 cells - 0 hour (AID 1224880). Further: top concentration of the series differs between compounds; nearly all actives have a fitted effect of over 45% in size. An outline of the steps: as §2
Assay [6] in a line: A CellTox Green Cytotoxicity Assay to monitor cytotoxicity in HEK293 cells - 32 hour (AID 1224881). Further: nearly all actives have a fitted effect of over 40% in size. Further: potency means the concentration at half of the fitted maximal effect. An outline of the steps: as §1
Assay [7] can be described thus: A CellTox Green Cytotoxicity Assay to monitor cytotoxicity in HepG2 cells - 0 hour (AID 1224882). Further: nearly all actives have a fitted effect of over 35% in size. An outline of the steps:
(§3)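 HepG2 cells, 600/well, preincubated 5 h with CellTox Green dye, then exposed to Tox21 compounds in DMSO at 37 C for up to 40 h. Dead-cell DNA fluorescence read at the indicated time point.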

The nature of assay [8]: A CellTox Green Cytotoxicity Assay to monitor cytotoxicity in HEK293 cells - 40 hour (AID 1224871). Further: nearly all actives have a fitted effect of over 45% in size. Further: potency means the concentration at half of the fitted maximal effect. An outline of the steps:
as §1

A short description of assay [9]: qHTS RealTime-Glo MT Cell Viability Assay in HEK293 cells - 16 hour (AID 1224872). Further: nearly all actives have a fitted effect of over 50% in size. Further: potency means the concentration at half of the fitted maximal effect. Summed up: (§4)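 Tox21 10K qHTS, HEK293, 600 cells/well, RealTime-Glo reagent co-dispensed with cells; 5 h preincubation, compound by pintool, 37 C, luminescence at 0–40 h.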
Assay [10] can be described thus: qHTS RealTime-Glo MT Cell Viability Assay in HepG2 cells - 8 hour (AID 1224873). Further: nearly all actives have a fitted effect of over 55% in size. Further: potency means the concentration at half of the fitted maximal effect. An outline of the steps: (§5)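 HepG2 cells mixed with RealTime-Glo MT reagents (NanoLuc plus cell-permeant prosubstrate) were seeded at 600 cells/well, incubated 5 h at 37 C/5% CO2, then pinned with compounds in DMSO; nonlytic luminescence tracked viability during 40 h treatment.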
A short description of assay [11]: qHTS RealTime-Glo MT Cell Viability Assay in HepG2 cells - 24 hour (AID 1224867). Further: nearly all actives have a fitted effect of over 50% in size. Further: potency means the concentration at half of the fitted maximal effect. Summed up: (§6)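 Cells + NanoLuc/prosubstrate dispensed (600 cells/well) → 5 h at 37 C/5% CO2 → compounds in DMSO transferred → 40 h incubation at 37 C, luminescence read at 0, 8, 16, 24, 32, 40 h.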
Assay [12] in a line: qHTS RealTime-Glo MT Cell Viability Assay in HepG2 cells - 40 hour (AID 1224870). Further: nearly all actives have a fitted effect of over 50% in size. Further: potency means the concentration at half of the fitted maximal effect. Summed up:
as §5

A short description of assay [13]: A CellTox Green Cytotoxicity Assay to monitor cytotoxicity in HepG2 cells - 16 hour (AID 1224876). Further: nearly all actives have a fitted effect of over 45% in size. Further: potency means the concentration at half of the fitted maximal effect. Summed up:
as §3

Assay [14] can be described thus: qHTS RealTime-Glo MT Cell Viability Assay in HepG2 cells - 32 hour (AID 1224877). Further: nearly all actives have a fitted effect of over 55% in size. Further: potency means the concentration at half of the fitted maximal effect. Summed up:
as §6

The nature of assay [15]: A CellTox Green Cytotoxicity Assay to monitor cytotoxicity in HepG2 cells - 24 hour (AID 1224878). Further: nearly all actives have a fitted effect of over 45% in size. Further: potency means the concentration at half of the fitted maximal effect. An outline of the steps:
as §3

A short description of assay [16]: A CellTox Green Cytotoxicity Assay to monitor cytotoxicity in HepG2 cells - 40 hour (AID 1224879). Further: nearly all actives have a fitted effect of over 40% in size. Further: potency means the concentration at half of the fitted maximal effect. Summed up:
as §3

Assay [17] in a line: qHTS assay to identify small molecule antagonists of the estrogen related receptor (ERR) signaling pathway from Tox21 library (AID 1224848). Further: nearly all actives have a fitted effect of over 50% in size. Further: potency means the concentration at half of the fitted maximal effect. Summed up:
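Cells: ERR line, 2,000/well; 6 h preincubation 37 C/5% CO2. Cpd in DMSO via pin tool; 18 h, 37 C. ONE-Glo, 30 min RT, luminescence.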

Assay [18] can be described thus: qHTS RealTime-Glo MT Cell Viability Assay in HEK293 cells - 32 hour (AID 1224868). Further: nearly all actives have a fitted effect of over 50% in size. Further: potency means the concentration at half of the fitted maximal effect. Summed up:
as §4

Assay [19] can be described thus: qHTS assay to identify small molecule agonists of H2AX - cell viability counter screen (AID 1224847; calls by dose curve;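 further: wild-type CHO-K1 cells; top concentration of the series differs between compounds; nearly all actives have a fitted effect of over 30% in size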). An outline of the steps:
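After overnight plating of 1000 CHO-K1 cells per well, a 15-concentration compound series was applied for 3 hr at 37C. Luminescence from CellTiter-Glo, read following 30 min at room temperature, reflected cell viability.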
On the % scale 0 is the no-effect control and ±100 the full control effect.

As for `CC[C@H](C)[C@H]1O[C@]2(C=C[C@@H]1C)C[C@@H]1C[C@@H](C/C=C(\C)[C@@H](O[C@H]3C[C@H](OC)[C@@H](O[C@H]4C[C@H](OC)[C@@H](O)[C@H](C)O4)[C@H](C)O3)[C@@H](C)/C=C/C=C3\CO[C@@H]4[C@H](O)C(C)=C[C@@H](C(=O)O1)[C@]34O)O2`, the activity change, positive = activation in assay [1] is -67% [at 42.5 µM] (inactive). Also, the Potency result in assay [2], in [4], in assay [5], in assay [6] and in [7] was “inactive” in each case. Further, the Potency in [3] is 10.3 µM (active).

For `CCCCCCCCCCCCCCCC[n+]1ccccc1`, the Potency result in assay [2], in assay [5] and in [7] was “inactive” throughout. The Potency in [8] was 34.2 µM (active) [middle of 4 runs]; in [9], 21.6 µM (active) [middle of 4 runs]; in [10] it was 57.5 µM (active) and 49 µM (active) and 48.3 µM (active); in assay [6], 34.2 µM (active) [middle of 4 runs].

In the case of `O=C(O)c1cc[c]([Hg][Cl])cc1`, the Potency in assay [11] was 24.5 µM (active); in assay [12] it was 24.5 µM (active); in assay [8], 17.4 µM (active); in assay [10] it was 34.7 µM (active); in assay [3], 15.5 µM (active); in assay [4] it was 24.5 µM (active). Further, the Potency in [13] was 38.9 µM (active); in assay [14] it was 24.5 µM (active); in assay [15], 27.5 µM (active); in [16] it was 19.5 µM (active); in [6] it was 21.9 µM (active). Moreover, the Potency entry in assay [2], in [5] and in assay [7] was “inactive” each time.

Take `O=[N+]([O-])c1c2ccccc2cc2ccccc12`: the Potency result in assay [17], in assay [11], in assay [18], in assay [12], in [9] and in assay [10] was “inactive” each time. Also, the Potency entry in assay [5] is “inactive”. Moreover, the Potency is 5.43 µM (active) in assay [8]; 5.43 µM (active) in assay [4]; 1.08 µM (active) in [13]; 60.9 µM (active) in assay [16]; 5.43 µM (active) in assay [6]. In addition, in assay [3], the max response is 1.8% (inactive).

With `Oc1ccc(C(=C(Cl)Cl)c2ccc(O)cc2)cc1`, the Potency in assay [17] is 34.3 µM (active); in assay [18], 43.6 µM (active); in assay [9], 43.6 µM (active); in [3] it was 43.6 µM (active). The activity change, positive = activation in [1] is -44.3% (inactive). For the same compound, the Potency result in assay [11], in [2], in [12], in assay [8], in assay [10] and in assay [4] was “inactive” throughout. The Potency entry in [14], in [15], in assay [16], in [5], in assay [6] and in [7] was “inactive” each time.

For the compound `c1ccc2c(c1)OCC(C1=NCCN1)O2` (stereo not given), the Potency result in assay [2], in assay [10], in [4], in [13], in assay [14] and in assay [15] was “inactive” throughout. Moreover, the Potency entry in assay [16], in assay [5] and in assay [7] was “inactive” in each case. The Potency in assay [8] was 23.9 µM (active); in assay [3], 19 µM (active); in assay [6], 19 µM (active).

For the compound `COc1cccc(C(=O)CCN[C@@H](C)[C@H](O)c2ccccc2)c1`, in assay [1], the activity change, positive = activation was 2.02% [at 42.5 µM] (inactive). Also, the Potency result in assay [2], in assay [10], in assay [13], in [5] and in [7] was “inactive” each time. In addition, the Potency in assay [12] and in assay [14] was 23.9 µM (active) throughout.

For `Clc1ccc(-c2ccc(Cl)c(Cl)c2Cl)c(Cl)c1Cl`, the Potency entry in assay [17], in [11], in assay [12], in assay [8], in [9] and in assay [10] was “inactive” throughout. Further, the Potency result in [4], in assay [13], in assay [14], in assay [15], in [16] and in assay [5] was “inactive” in each case. The Potency entry in assay [6] and in assay [7] was “inactive” throughout. Further, the activity change, positive = activation in assay [1] is 6.41% (inactive).

For `Nc1ccc(Cc2ccc(N)c(Cl)c2)cc1Cl`, the Potency in assay [17] is 26.4 µM (active); in [18], 26.6 µM (active); in assay [9], 29.9 µM (active); in assay [3], 23.7 µM (active). For the same compound, in assay [1], the activity change, positive = activation is -35.2% (inactive). For the same compound, the Potency entry in assay [11], in assay [2], in [12], in assay [8], in [4] and in assay [13] was “inactive” in each case. The Potency result in [15], in assay [16], in assay [5], in assay [6] and in assay [7] was “inactive” each time.

Consider `C[C@@H]1O[C@@H](O[C@H]2C[C@@H](O)[C@]3(CO)[C@H]4[C@H](O)C[C@]5(C)[C@@H](C6=CC(=O)OC6)CC[C@]5(O)[C@@H]4CC[C@]3(O)C2)[C@H](O)[C@H](O)[C@H]1O`, for which the Potency result in assay [19], in [2], in assay [8], in assay [4], in assay [13] and in [15] was “inactive” throughout. Besides, the Potency result in assay [6] and in assay [7] was “inactive” throughout.

On to `O=[N+]([O-])O.O=[N+]([O-])O.[Cd]`, for which the Potency in [18] was 49 µM (active); in [8], 6.92 µM (active); in [3], 24.5 µM (active); in assay [15], 49 µM (active); in assay [16], 43.6 µM (active); in [6], 38.9 µM (active). Further, the Potency entry in assay [12], in assay [10], in [13] and in [5] was “inactive” throughout.

As to `[Cd+2].[Cl-].[Cl-]`, the Potency entry in [2], in assay [12], in [10], in assay [4], in [5] and in [7] was “inactive” each time. Moreover, the Potency in assay [8] was 24.8 µM (active) and 7.76 µM (active); in [3], 12.4 µM (active); in assay [13], 55.4 µM (active) and inactive; in [15], 22.1 µM (active) and 38.9 µM (active); in assay [16], 19.7 µM (active) and 24.5 µM (active); in [6], 44 µM (active) and 15.5 µM (active).

For `CC(C)(C)C(O)C(Oc1ccc(-c2ccccc2)cc1)n1cncn1` (stereo not given), the Potency was 27.3 µM (active) in [17], 24.5 µM (active) in assay [18], 49 µM (active) in [9] and 21.9 µM (active) in [3]. The activity change, positive = activation in [1] was -60.3% (inactive). Also, the Potency entry in [11], in [2], in [12], in [8], in assay [10] and in [4] was “inactive” each time. In addition, the Potency entry in [13], in assay [14], in assay [5], in assay [6] and in assay [7] was “inactive” in each case.

In the case of `O=CC(Br)(Br)Br`, the Potency in [11] was 48.8 µM (active); in assay [18], 2.45 µM (active); in assay [12], 43.5 µM (active); in assay [3] it was 2.45 µM (active); in assay [14], 43.5 µM (active); in assay [15], 48.8 µM (active). Further, in assay [16], the Potency is 43.5 µM (active). The Potency result in assay [2], in [5] and in [7] was “inactive” each time.
